Screens: PubChem, National Center for Advancing Translational Sciences (NCATS)
Shown are actives, neighbours in structure and some others; about 6.2% of the full set was active somewhere.
KB-V1 MDR tox: qHTS assay for MDR1-selective chemotherapeutics: Primary screen using the drug-selected MDR subline cells KB-V1; KB-V1 MDR cells viability, CellTiter-Glo, 72 h; 3.4% of 400,000 active; AID 1347076, 2019; Potency, µM (top dose mostly 46.1 µM), most hits filed as cytotoxic; further: on the % scale 0 is the no-effect control and ±100 the full control effect; nearly all actives have a fitted effect of over 60% in size
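Potencies derive from concentration-effect curves fitted to normalized luminescence (CellTiter-Glo) of KB-V1 cells treated for 72 h at 37 degrees C in phenol-red-free DMEM containing 10% FBS.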
HT1080 IDH1KD tx: qHTS for induction of synthetic lethality in tumor cells producing 2HG: qHTS for the HT-1080-IDH1KD cell line; Potency, µM (top dose mostly 46.1 µM), without a hit: at the highest dose activity, negative = toxicity, hits mostly cytotoxic; HT-1080 IDH1 knockdown viability, ATP luminescence, 48 h; AID 686971, 2013; 2% of 360,000 active;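 further: 0% = DMSO wells and -100% = cell-free medium wells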
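Viability of IDH1-knockdown HT-1080 fibrosarcoma cells was assessed by CellTiter-Glo after 48 h at 37 °C with titrated compound; concentration-effect curves were classified by fit quality and response size.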
ATXN viability: Viability Counterscreen for Primary qHTS for Inhibitors of ATXN expression. S2 cells (HEK-293 line with an ATXN2-luciferase reporter) viability, CellTiter-Fluor protease fluorescence, 24 h. Potency, µM (series often up to 56.7 µM), hits mostly cytotoxic. 0.49% of 400,000 active; further: nearly all actives have a fitted effect of over 40% in size
HT1080NT lethal: qHTS for induction of synthetic lethality in tumor cells producing 2HG: qHTS for the HT-1080-NT fibrosarcoma cell line; HT-1080-NT fibrosarcoma viability, CellTiter-Glo ATP luminescence, 48 h; Potency, µM (top dose mostly 46.1 µM), without a hit: at the highest dose activity, negative = less viability, most hits filed as cytotoxic; 1.6% of 360,000 active; AID 686970, 2013;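 further: NT is the 2HG producing partner of a matched IDH1 knockdown line; 0% = DMSO-treated cells and -100% = media-only wells without cells; nearly all actives have a fitted effect of over 55% in size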
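Read-out is CellTiter-Glo luminescence after 10 minutes at room temperature, following 48 hours' compound treatment of HT-1080-NT cells (750 cells/well, RPMI, 5% FBS, 37 degrees C).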
ATXN2 expr inh: Primary qHTS for Inhibitors of ATXN expression | HEK-293 ATXN2-luciferase reporter, luminescence, 24 h | Potency, µM (top dose mostly 57 µM), for inactives: at the highest dose activity change, negative = inhibition, usual class: inhibitors | 0.72% of 360,000 active; further: on the % scale 0 is the no-effect control and ±100 the full control effect; nearly all actives have a fitted effect of over 55% in size
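qHTS (up to 57 uM final) was run with 24 h compound exposure of reporter cells at 37 °C. Each well was multiplexed: SteadyGlo luminescence measured ATXN2-luciferase expression after a fluorogenic Gly-Phe-AFC viability readout (25 uM final).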
KB-3-1 tox: qHTS assay for MDR1-selective chemotherapeutics: Primary screen using the parental adenocarcinoma cell KB-3-1; Potency, µM (highest dose often 46.1 µM), actives largely listed as cytotoxic; 1.4% of 400,000 active; KB-3-1 viability, CellTiter-Glo ATP luminescence, 72 h; further: on the % scale 0 is the no-effect control and ±100 the full control effect; nearly all actives have a fitted effect of over 60% in size
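Using CellTiter-Glo luminescence, growth of non-resistant KB-3-1 adenocarcinoma cells is assessed 72 h after pin-tool compound addition at 37 °C. Normalized responses across the concentration series yield fitted curves.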
* = called active by the depositor; i = inactive; ? = inconclusive; nt = no result given; ! = a repeat was not active; [ ] = remark or other dose. The call rests on the fitted dose curve; in most records, active means well fitted curve in the direction sought with a large enough effect; inconclusive means small, poorly fitted or top-dose-only effect, or another doubt; inactive means no such curve, though single readings can be large; an effect the other way counts as inactive or inconclusive. Potency means the concentration at half of the fitted maximal effect.

SMILES | KB-V1 MDR tox | HT1080 IDH1KD tx | ATXN viability | HT1080NT lethal | ATXN2 expr inh | KB-3-1 tox
NC(=O)c1cc(Cc2ccccc2)sc1NC(=O)c1ccco1 | 9.2µM* | ? | i | ? | 91% | ?
N#Cc1ccc(C(=O)N2CCCCC2c2cc(C(=O)Nc3ccc4c(c3)OCO4)no2)cc1 (centres undefined) | i | 24% | i | ? | 3% | i
O=C(Cc1csc(Nc2nc(=S)[nH]c3ccccc23)n1)NCCCN1CCN(c2ccccc2F)CC1 | 15µM* | 21µM* | nt | 21µM* | ? | ?
CC1(C)CC(NC(=O)c2cc(COc3cccc(C(F)(F)F)c3)on2)CCO1 (centres undefined) | i | ? | i | ? | nt | i
CCn1c(SCC(=O)Nc2nc(-c3ccc(C)cc3)cs2)nnc1-c1ccccc1 | 2.6µM* | -23% | i | -29% | -12% | ?
Cc1ccc(-c2nnn(CC(=O)N(c3ccc(F)cc3)C(C(=O)NC3CCCC3)c3ccco3)n2)o1 (centres undefined) | ? | -22% | i | -30%[9.24 µM] | -18% | i
C/C(=N\Nc1nc2c(s1)CCCC2)c1ccc(Cl)cc1 | ? | 23µM* | i | 23µM* | 5% | ?
CC(C)Cn1c(CNC(=O)c2ccccc2)nc2ccccc21 | ? | 1% | i | -3% | -2% | i
COc1ccc(CCNC(=O)c2cc(Nc3cc(C)cc(C)c3)nc3ccccc23)cc1OC | i | nt | ? | nt | -39% | ?
O=S(=O)(c1cccc2cnccc12)N1CCCNCC1 | i | -15% | i | ? | 25µM*! | ?
N#C/C(=C\C=C\c1ccccc1[N+](=O)[O-])C(=O)NCc1ccccc1 | ? | ? | ? | -24% | 28µM* | 16µM*
COc1cccc(CNc2nc3cc(-c4ccccc4)sc3c(=O)n2C)c1OC | i | ? | ? | ? | ? | 23µM*
O=C(Nc1cccc(C(F)(F)F)c1)Nc1ccc(N2CCCC2)c(S(=O)(=O)Nc2ccccc2Cl)c1 | 8.2µM* | 8.2µM* | ? | ? | ? | 7.3µM*
C#CCSc1nc(Cc2ccc(Cl)cc2)nc2ccccc12 | 16µM* | -2% | i | 7% | 3% | i
CCCCOc1ccc(-c2cc3c(=O)n(CC(=O)Nc4ccc(Cl)cc4Cl)ccn3n2)cc1 | i | nt | i | nt | 9% | i
OC(COc1ccc2cc(Br)ccc2c1)CN1CCCC1 (centres undefined) | ? | 13µM* | ? | -29%[9.24 µM] | ? | ?
Cc1ccc(CNC(=O)CN2CCN(Cc3ccc(F)cc3Cl)C2=O)cc1 | i | nt | ? | nt | -20% | i
CC(C)(C)c1ccc(S(=O)(=O)Nc2cccc(C3OCCCO3)c2)cc1 | 15µM* | -8% | i | -2% | -5% | i
O=[N+]([O-])c1ccccc1S(=O)(=O)NCCC1=CCCCC1 | 15µM* | 7% | i | 12% | -2% | i
Cc1onc(-c2c(F)cccc2Cl)c1C(=O)OCC(=O)NC(c1ccccc1)c1ccccc1 | 6.5µM* | ? | i | -24% | -15% | i
CCCCn1c(N)c(N(C)C(=O)c2cccc(-n3cnnn3)c2)c(=O)[nH]c1=O | i | 1% | i | 7% | 4% | i
COc1ccc(Cn2nnnc2C(c2cccs2)N2CCSCC2)cc1 (centres undefined) | i | -2% | i | 6% | -13% | i
Nc1ncn([C@@H]2O[C@H](CO)[C@@H](O)[C@@H]2O)c(=O)n1 | nt | nt | nt | nt | 5.4µM* | nt
CCCN1CNc2c(c(=O)[nH]c(=S)n2CCc2ccccc2OC)C1 | nt | 0% | nt | 7% | nt | nt
CSc1ccc(CNC(=O)Cc2ccc(NC(=O)C3=C(C)OCCS3)cc2)cc1 | ? | 16µM* | i | ? | nt | 5.8µM*
SMILES | KB-V1 MDR tox | HT1080 IDH1KD tx | ATXN viability | HT1080NT lethal | ATXN2 expr inh | KB-3-1 tox
Cc1ccccc1-n1c(-c2ccoc2C)n[nH]c1=S | i | 7% | i | -2% | -1% | i
CCOc1cc(CNCCSc2nnnn2-c2ccccc2)ccc1OC | i | nt | ? | nt | -19% | i
O=C(NC1CCCC1)c1cnn2c(C(F)(F)F)cc(-c3ccco3)nc12 | 5.2µM* | ? | i | 3% | 8% | i
CC1Oc2ccccc2N(CC(=O)NCCc2ccccc2)C1=O (centres undefined) | 16µM* | -2% | i | 0% | -3% | i
COc1ccc(NC(=O)Cn2cc(C(=O)c3ccccc3OC)c(=O)c3ccc(C)nc32)cc1OC | i | nt | ? | nt | -21% | i
CCN(CC)CC(O)Cn1c(C)c(-c2ccccc2)c2cc([N+](=O)[O-])ccc21 (centres undefined) | i | ? | i | 21µM* | ? | ?
COc1ccccc1N1CCN(Cc2cccc(OC)c2OC)CC1 | i | -9% | nt | -5% | nt | i
Cc1c(C)c2c(c(C)c1OC(=O)CCC(=O)OCCO)CC[C@@](C)(CCC[C@H](C)CCC[C@H](C)CCCC(C)C)O2 | nt | nt | ? | nt | -12% | nt
O=C(COc1cc(Cl)ccc1Cl)N1CCNC1=O | i | -1% | i | 12% | 0% | i
O=S1(=O)c2ccc(Br)cc2N2CC[C@H](C2)N1Cc1ccc(Cl)cc1 | ? | 7.3µM* | i | ? | -13% | ?
Cc1cc(Cl)c(S(=O)(=O)N2CCN(c3ccc(F)cc3)CC2)cc1OCC(N)=O | ? | -28% | i | -18% | -19% | i
COc1ccc(C2=CC(c3ccc(C)cc3)n3nnnc3N2)cc1 (centres undefined) | ? | ? | nt | ? | -16% | i
CCN1CCN(Cc2ccc(NC(=O)c3ccc(C)c(NC(=O)c4cncc(-c5cccs5)c4)c3)cc2C(F)(F)F)CC1 | ? | 18µM* | nt | 21µM* | 14µM* | ?
COCCN(C(=O)CCC(=O)Nc1ccccn1)C(C(=O)NCCC(C)C)c1ccc(C)cc1 (centres undefined) | ? | -11% | i | -1% | -15% | i
CCOC(=O)C1=C(Nc2ccccc2)CC(C)(O)C(C(=O)OCC)C1c1ccc(Cl)cc1 (centres undefined) | 21µM* | -8% | ? | -7% | ? | ?
